This is a sample that favours compounds with a hit; in the whole collection about 8.7% have one here.
hDAT+cocaine: modulates human dopamine transporter uptake under cocaine | LLC-PK1 hDAT cells, [14C]-dopamine uptake with cocaine IC80; actives deviate in either direction | hit rate 1.3% among 110,000 | B-score at 10 µM;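 active = Z score or B-score, a plate-position-corrected score, falls beyond the plate's 99.7% confidence bounds, in either direction; inactive = both scores lie inside the 99.7% bounds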;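 note: scored against the spread of the other compound wells on the same plate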
Cav32 inh: blocks human Cav3.2 T-type calcium channel; hit rate 4% among 100,000; O95180; AID 449739; B-score at 10 µM; Cav3.2-expressing cells, Fluo-4 calcium fluorescence FDSS; hits give low values;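 active = single-dose well whose peak fluorescence ratio is a statistical outlier from its plate by either plate-standardised score or position-corrected B-score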
Smad3 inh: blocks human Smad3 binding to FoxH1 peptide | hit rate 0.29% among 88,000 | TR-FRET Smad3/Dy647-FoxH1 peptide binding, europium anti-His | inhibition, % at 25 µM | P84022 | AID 630;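 active = compounds that reduce the energy-transfer binding signal between the protein and its labelled peptide by more than half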;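 note: 0% = Smad3 plus labelled peptide maximal FRET and 100% = peptide-only background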
Target sequence (P84022 whole entry, looked up): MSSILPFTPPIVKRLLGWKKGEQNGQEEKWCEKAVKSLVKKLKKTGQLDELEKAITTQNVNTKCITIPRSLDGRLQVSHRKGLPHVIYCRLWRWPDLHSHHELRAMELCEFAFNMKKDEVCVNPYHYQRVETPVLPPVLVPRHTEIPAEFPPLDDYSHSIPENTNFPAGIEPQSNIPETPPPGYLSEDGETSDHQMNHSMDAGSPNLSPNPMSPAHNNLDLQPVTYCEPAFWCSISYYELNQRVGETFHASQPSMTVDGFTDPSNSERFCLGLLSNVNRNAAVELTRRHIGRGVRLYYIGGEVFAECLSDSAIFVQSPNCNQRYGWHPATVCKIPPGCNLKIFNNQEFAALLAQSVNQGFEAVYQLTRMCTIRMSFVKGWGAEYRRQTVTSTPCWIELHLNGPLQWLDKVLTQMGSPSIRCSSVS
PostGolgi ctrl: yeast control strain growth, post-Golgi counter-screen | efflux-deficient yeast background strain, growth absorbance A615, 16 h | inhibition, % at 10 µM | hit rate 5% among 98,000
TNAP act mid DEA: activators of human TNAP at intermediate phosphate acceptor. P05186. purified TNAP, CDP-star luminescence, 100 mM DEA, 30 min; hits give high values; scale: 0 levamisole-inhibited, 1 vehicle-only enzyme. activation factor at 20 µM. 64,000 tested, under 10 active;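 active = activation factor of at least 2 at 20 µM, relative to controls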
PostGolgi yeast: growth inhibition of a yeast mutant, post-Golgi transport screen | post-Golgi transport phenotypic cell assay | inhibition, % at 10 µM | hit rate 0.9% among 98,000;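 note: yeast cells grown in 1536-well plates; yeast grown about 18 h at 30C before absorbance read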
An asterisk follows results filed as active. Cut-off read from the data, not from the text of the source, unless noted: active = inhibition above about 30%; inactive = the rest.

COc1cc(OC)c(OC)cc1/C=N/N(C)c1ccccc1 was read as hDAT+cocaine 1, Cav32 inh -1.1, Smad3 inh 13, PostGolgi ctrl 45* and PostGolgi yeast 2.
CCOC(=O)c1nnc(-c2cccs2)nc1Oc1ccc(Cl)cc1 was read as hDAT+cocaine -0.48, Cav32 inh -1, Smad3 inh 7, PostGolgi ctrl 47* and PostGolgi yeast 22.
`CCCNS(=O)(=O)c1ccc(OC)c(Cl)c1Cl` gave hDAT+cocaine -0.031, Cav32 inh -0.16, Smad3 inh -14, PostGolgi ctrl 4 and PostGolgi yeast 10.
Screening CCC(=O)N1CCc2cc(S(=O)(=O)NCCC(=O)Nc3cc(C)cc(C)c3)ccc21 returned hDAT+cocaine -0.29, Cav32 inh 1.7, Smad3 inh -4, PostGolgi ctrl 5, TNAP act mid DEA 0.9 and PostGolgi yeast -1.
For Cc1nc2cc(N3CCN(C)CC3)c(NC(=O)Cc3ccccc3)cc2c(=O)n1Cc1ccccc1 the results were hDAT+cocaine 0.28, Cav32 inh -7.3*, Smad3 inh 6, PostGolgi ctrl 29, TNAP act mid DEA 0.9 and PostGolgi yeast 1.
For COc1cc2nc(SCC(=O)NCc3ccco3)n(Cc3ccc(Cl)cc3)c(=O)c2cc1OC the results were hDAT+cocaine 3.8*, Cav32 inh -0.99 and TNAP act mid DEA 0.9.
Screening CCOc1cccc(N(C(=O)Cc2cccs2)C(C(=O)NC2CCCCC2)c2cccn2C)c1 (stereo not given) returned hDAT+cocaine 0.33, Cav32 inh -4.1* and Smad3 inh -3.
For O=c1c2ccccc2n(Cc2cccc(F)c2)c(=O)n1C1CCCC1 the results were hDAT+cocaine 0.12, Smad3 inh -7, PostGolgi ctrl 40*, TNAP act mid DEA 0.9 and PostGolgi yeast 10.
`Cc1cc(C)n(-c2nc3c(c(=O)n(C)c(=O)n3C)n2CC(O)COc2ccccc2C)n1` (stereo not given) gave Smad3 inh 2.
For COC(=O)c1ccsc1NC(=O)C1=COCCO1 the results were hDAT+cocaine 0.81, Smad3 inh -5, PostGolgi ctrl -5, TNAP act mid DEA 0.9 and PostGolgi yeast -4.
For Cc1ccc(OCC(=O)Nc2oc(-c3ccccc3)c(-c3ccccc3)c2C#N)cc1 the results were hDAT+cocaine -0.45, Cav32 inh -7.5* and Smad3 inh 5.
`COc1ccc(-c2ccc(-c3nnc(Cc4ccc(OC)c(OC)c4)o3)cc2)cc1` gave hDAT+cocaine 0.36, Cav32 inh -0.19, Smad3 inh 11, PostGolgi ctrl 3, TNAP act mid DEA 1 and PostGolgi yeast -5.
For CCOC(=O)C1=C(C)Nc2nc(=S)[nH]n2C1c1ccc(Cl)cc1 (stereo not given) the results were hDAT+cocaine -0.7, Cav32 inh 0.061, Smad3 inh -6, PostGolgi ctrl 31* and PostGolgi yeast 4.
`Cc1cccc(N2CCN(C(=O)CCCOc3ccccc3)CC2)c1C` gave hDAT+cocaine 1, Cav32 inh -7.7*, Smad3 inh -1, PostGolgi ctrl 33*, TNAP act mid DEA 0.9 and PostGolgi yeast 16.
`Cc1cc(C)nc(-n2nc(C)cc2NC(=O)CN2CCC(C)CC2)n1` gave hDAT+cocaine 1.9, Cav32 inh 0.44, Smad3 inh -20, PostGolgi ctrl 9, TNAP act mid DEA 1 and PostGolgi yeast 0.
C=CCn1c(=O)c(C(=O)Nc2ccccc2O)c(O)c2ccccc21 was read as hDAT+cocaine 0.12, Cav32 inh 0.92, Smad3 inh 6, PostGolgi ctrl 9, TNAP act mid DEA 0.9 and PostGolgi yeast 3.
For CC1(C)Nc2ccccc2N(CCC(=O)N2CCOCC2)C1=O the results were hDAT+cocaine 1.6*, Cav32 inh -0.3, Smad3 inh 2, PostGolgi ctrl 5, TNAP act mid DEA 0.9 and PostGolgi yeast 2.
CCOCCCNS(=O)(=O)c1ccc2c(c1)OCCO2 was read as hDAT+cocaine 0.14, Cav32 inh -0.82, Smad3 inh 9, PostGolgi ctrl 3, TNAP act mid DEA 0.9 and PostGolgi yeast 6.
CCOc1cccc(-c2cc(=O)[nH][nH]2)c1 was read as hDAT+cocaine 0.078, Cav32 inh -0.068, Smad3 inh 5, PostGolgi ctrl 1, TNAP act mid DEA 1 and PostGolgi yeast 2.
`Cc1cccc(NC(=O)CCC(=O)NCCO)c1` gave hDAT+cocaine -0.52, Cav32 inh 0.32 and Smad3 inh -3.
